Hits are enriched below; roughly 2.2% of the tested compounds scored in any of these assays.
Statin myotox sup: protects C2C12 myotubes from simvastatin toxicity; rescue of ATP level, % at 7.49 µM; ATP luminescence, 48 h; scaled: DMSO 0, geranylgeraniol control 100; actives 0.78% (n = 330,000);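 active = mean ATP rescue above about 67%, or every replicate alone reaching that limit, limit read from the data, passing the limit was not always enough; inconclusive = no clear call, values can overlap the other calls; inactive = mean under the limit and some replicate under it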;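 note: myotubes were challenged with 10 µM simvastatin during compound exposure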
PGC1a acetyl inh: PGC1a acetylation modulation, inhibitor mode | inhibition, % at 15.6 µM | actives 0.17% (n = 350,000) | U2OS PGC1a acetylation, AlphaScreen anti-acetyl-lysine; with virally co-expressed GCN5 acetyltransferase;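 active = every replicate shows inhibition of at least 40%; inconclusive = mean inhibition at least 40% but some replicate below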;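 note: 0% = neutral control wells and 100% = positive control wells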
PvdQ inh: P. aeruginosa PvdQ acylase inhibition. actives 0.063% (n = 340,000). inhibition, % at 10 µM. AID 488965. purified PvdQ acylase, fluorescence plate reader; in the data active = inhibition above about 30%, passing the limit was not always enough; inconclusive = no clear call, values can overlap the other calls;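 note: 0% = vehicle neutral wells and 100% = reference inhibitor wells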
miR122 inh: inhibitors of miR-122 in Huh7 cells | Huh7 miR-122 Renilla luciferase sensor, 48 h; neutral wells = 0, positive control = 100 | activation (reporter increase), % at 12.5 µM | actives 0.3% (n = 340,000) | AID 602342;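 active = mean replicate activation score at least 90 and every replicate individually at or above 90; inconclusive = only one of the two criteria met; inactive = neither criterion met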;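 note: higher luciferase means less miR-122 activity so hits act as miR-122 inhibitors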
DENV2 CPE rescue: DENV2-induced cell death inhibition; DENV2-infected cells, cytopathic effect rescue, plate reader; CPE inhibition, % at 9.99 µM; actives 1.7% (n = 350,000); AID 651640; in the data active = CPE inhibition above about 20%, passing the limit was not always enough; inconclusive = no clear call, values can overlap the other calls; tested in BHK-21 cells;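 note: 0% = median of neutral control wells and 100% = median of positive control wells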
An asterisk follows results filed as active; [ ] = dose if it differs, or a comment.

Results for CN1C(=O)[C@@](O)(c2cn(C)c3ccccc23)c2cc(F)ccc21 ?
DENV2 CPE rescue: 4.5

Results for CC(C)[C@H]1COCCS(=O)(=O)N1Cc1ccc(Cl)cc1 ?
Statin myotox sup: -3.0; PvdQ inh: -6.4; miR122 inh: -3.4; DENV2 CPE rescue: -0.5

How did CCOc1ccc(Oc2nc(NCC(C)C)nc(OC)n2)nn1 do in these assays?
Statin myotox sup: -15.0; PGC1a acetyl inh: 5.6; PvdQ inh: -12.5; miR122 inh: -5.5; DENV2 CPE rescue: 35.6*

How did CS(=O)(=O)N(CC(=O)NCc1ccccc1)C1CCCCC1 do in these assays?
Statin myotox sup: 119.7*; PGC1a acetyl inh: -1.6; PvdQ inh: -13.5; miR122 inh: -9.0

What do the screens show for `C/C(N)=C(/C#N)C(=O)CSc1nnc(Cc2ccccc2F)n1N`?
Statin myotox sup: 6.0; PGC1a acetyl inh: 6.3; PvdQ inh: -12.1; miR122 inh: -7.2; DENV2 CPE rescue: 54.4*

Results for CCCCOC(=O)CSc1nc(N)c(C#N)c(-c2ccc(OCC)cc2)c1C#N ?
PGC1a acetyl inh: -4.0; PvdQ inh: 16.0; miR122 inh: -6.0

What do the screens show for `CCNC(=O)C[C@H]1CC[C@@H]2[C@H](COc3ccc(NC(=O)NC(C)C)cc3C(=O)N2C)O1`?
Statin myotox sup: -4.6; PGC1a acetyl inh: 4.5; miR122 inh: 0.8[16.7 µM]; DENV2 CPE rescue: 40.9*

What do the screens show for `CCC(CC)C(=O)Nc1cccc(/C(C)=N/NC(=O)c2ccccc2Cl)c1`?
Statin myotox sup: 111.7*; PGC1a acetyl inh: 3.9; PvdQ inh: -13.8; miR122 inh: 1.2

Results for CC(C)NC(=O)Nc1ccc2c(c1)CC(=O)N([C@@H](C)CO)C[C@@H](C)[C@@H](CN(C)C(=O)Nc1ccc(F)cc1)O2 ?
Statin myotox sup: -44.4; PGC1a acetyl inh: -4.5; miR122 inh: 13.7[16.7 µM]; DENV2 CPE rescue: -1.5

Results for COc1ccc(S(=O)(=O)Nc2ccc3c(c2)C(=O)N([C@H](C)CO)C[C@H](C)[C@@H](CN(C)C)O3)cc1 ?
Statin myotox sup: 15.5; PGC1a acetyl inh: 7.2; miR122 inh: -2.8[16.7 µM]; DENV2 CPE rescue: 69.5*

Results for COCC(=O)Nc1ccc2c(c1)OC[C@@H](C)N(Cc1cccnc1)C[C@H](C)[C@@H](OC)CN(C)C2=O ?
Statin myotox sup: -6.2; PGC1a acetyl inh: 12.7; DENV2 CPE rescue: -6.3

What do the screens show for `CC(C)CC#Cc1ccc([C@H]2[C@H](CO)N3CCCCN(C(=O)NC4CCCC4)C[C@@H]23)cc1`?
Statin myotox sup: 4.2; PGC1a acetyl inh: -8.8; miR122 inh: -21.2[16.7 µM]; DENV2 CPE rescue: -29.4

Results for CCN(C[C@H]1N[C@@](C)(C(=O)OC)[C@H]2C(=O)N(C)C(=O)[C@@H]12)C(=O)Nc1ccc(F)cc1 ?
Statin myotox sup: -11.4; PvdQ inh: -0.7; DENV2 CPE rescue: -10.5

How did Cc1ccc(S(=O)(=O)N[C@H]2CC[C@@H](CC(=O)NCCc3ccncc3)O[C@@H]2CO)cc1 do in these assays?
Statin myotox sup: 0.8; PGC1a acetyl inh: -4.4; DENV2 CPE rescue: 3.9

How did COCC(=O)N(C)C[C@@H]1Oc2cc(-c3ccccc3F)ccc2S(=O)(=O)N([C@H](C)CO)C[C@H]1C do in these assays?
Statin myotox sup: -1.9; PGC1a acetyl inh: -6.9; miR122 inh: -12.7[16.7 µM]; DENV2 CPE rescue: 11.5

How did C=CCn1c(Br)nc2c1c(=O)[nH]c(=O)n2C do in these assays?
PGC1a acetyl inh: -15.3; PvdQ inh: -9.3; miR122 inh: -2.0

Results for COc1ccc(NC(=O)COc2ccccc2)c(OC)c1 ?
Statin myotox sup: 98.1*; PGC1a acetyl inh: 0.0; PvdQ inh: -12.5; miR122 inh: -2.7

Results for COC(=O)c1ccccc1S(=O)(=O)Nc1ccc2cn[nH]c2c1 ?
Statin myotox sup: 15.3; PGC1a acetyl inh: -3.9; PvdQ inh: -4.5; miR122 inh: -0.8

What do the screens show for `COc1ccc(S(=O)(=O)N(C)C[C@H]2Oc3ccc(NC(=O)CCCN(C)C)cc3C(=O)N([C@H](C)CO)C[C@@H]2C)cc1`?
Statin myotox sup: 4.8; PGC1a acetyl inh: 8.0; miR122 inh: 10.8[16.7 µM]; DENV2 CPE rescue: -6.5

Results for C[C@H](CO)N1C[C@H](C)[C@@H](CN(C)Cc2ccc(Cl)c(Cl)c2)OCCCC[C@H](C)Oc2ccc(NS(=O)(=O)c3ccccc3)cc2C1=O ?
PGC1a acetyl inh: 8.1; miR122 inh: 5.6[16.7 µM]; DENV2 CPE rescue: 1.4

Results for CO[C@H]1CN(C)C(=O)c2ccc(NC(=O)C3CC3)cc2OC[C@@H](C)N(C(=O)c2ccncc2)C[C@H]1C ?
Statin myotox sup: -2.7; PGC1a acetyl inh: 0.3

Results for CCCCOc1ccc(CSC(CC(=O)O)C(=O)O)cc1 (centres undefined) ?
PGC1a acetyl inh: -4.2; PvdQ inh: -12.0; miR122 inh: 0.4

Results for CCCSc1ccc([C@@H]2[C@H]3C(=O)N(CC)C(=O)[C@H]3[C@]3(C(=O)OC)CCCN23)cc1OC ?
Statin myotox sup: 3.4; PvdQ inh: -7.5; DENV2 CPE rescue: 102.2*

Results for CCCCCCCCSC1=CC(=O)C(OC)=C(OC)C1=O ?
Statin myotox sup: -114.6; PGC1a acetyl inh: -2.4; miR122 inh: 15.4; DENV2 CPE rescue: 70.6*

How did Cn1ncc(Cl)c1C(=O)N1CCN(c2ccc(F)cc2)CC1 do in these assays?
Statin myotox sup: 3.4; PGC1a acetyl inh: 0.4; PvdQ inh: 6.7; miR122 inh: -2.8; DENV2 CPE rescue: 50.1*

Results for COc1ccccc1-c1cnc2c(c1)C(=O)N([C@H](C)CO)C[C@H](C)[C@@H](CN(C)Cc1cncnc1)O2 ?
Statin myotox sup: -22.5; PGC1a acetyl inh: -7.6; miR122 inh: 4.5[16.7 µM]; DENV2 CPE rescue: -0.5

How did NC1=NC(=O)/C(=C\c2cccnc2)S1 do in these assays?
PvdQ inh: 4.5; DENV2 CPE rescue: -0.6

How did C[C@H](CO)N1C[C@H](C)[C@H](CN(C)C(=O)Nc2ccc3c(c2)OCO3)Oc2c(NC(=O)c3nc4ccccc4s3)cccc2C1=O do in these assays?
Statin myotox sup: -42.2; PGC1a acetyl inh: -4.2; miR122 inh: 6.8[16.7 µM]; DENV2 CPE rescue: 7.7

Results for COc1ccccc1NC(=O)N1CCN(c2cccc(C(F)(F)F)c2)CC1 ?
Statin myotox sup: 123.3*; PGC1a acetyl inh: -10.3; PvdQ inh: -4.2; miR122 inh: -5.9

How did CS(=O)(=O)Nc1ccccc1C(=O)NCCSc1ccc(Cl)cc1 do in these assays?
Statin myotox sup: -11.4; PGC1a acetyl inh: 5.4; PvdQ inh: -5.8; miR122 inh: 5.7; DENV2 CPE rescue: 1.1

Results for COc1ccc(CN(C)C[C@@H]2OCCCC[C@@H](C)Oc3ccc(NC(=O)c4ccncc4)cc3C(=O)N([C@@H](C)CO)C[C@H]2C)cc1 ?
PGC1a acetyl inh: 10.0; miR122 inh: 4.2[16.7 µM]; DENV2 CPE rescue: -3.6

Screens: PubChem, Broad Institute
